B2AR arrestin = agonists driving beta-arrestin recruitment to human beta2-adrenergic receptor | beta-arrestin recruitment to beta2AR, cell-based reporter | Potency, µM (doses to about 46.1 µM), actives largely listed as activators | AID 492947 | actives 0.02% (n = 330,000); also: nearly all actives have a fitted effect of over 65% in size
Target sequence (P07550 whole entry, looked up): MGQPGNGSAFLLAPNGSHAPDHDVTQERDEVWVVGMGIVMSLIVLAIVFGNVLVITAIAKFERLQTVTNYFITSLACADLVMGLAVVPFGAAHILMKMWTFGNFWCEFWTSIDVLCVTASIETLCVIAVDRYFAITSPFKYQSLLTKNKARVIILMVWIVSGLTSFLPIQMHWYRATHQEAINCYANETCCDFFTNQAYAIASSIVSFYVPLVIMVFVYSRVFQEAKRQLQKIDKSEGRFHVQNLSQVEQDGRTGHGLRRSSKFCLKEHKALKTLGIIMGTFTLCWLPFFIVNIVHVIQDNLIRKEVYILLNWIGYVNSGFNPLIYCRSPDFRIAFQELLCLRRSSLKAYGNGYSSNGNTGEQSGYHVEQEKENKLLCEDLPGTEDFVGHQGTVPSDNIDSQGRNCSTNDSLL
DRD3 agonist = activates the human D3 dopamine receptor. D3R DiscoveRx beta-arrestin cells, luminescence, 90 min. max activation, %. actives 0.58% (n = 410,000); in the data active = max activation above about 30%
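Agonist-mode cell screen: cells plated at 1500/well and incubated overnight at 37 °C, then exposed to library compounds for 90 min at 37 °C. Detection reagent was added for 30–60 min at room temperature, and luminescence was read.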
D3 antag = blocks the human D3 dopamine receptor | actives 2.5% (n = 360,000) | D3R cells, DiscoveRx beta-arrestin luminescence, antagonist mode; stronger effect = lower value | max response, negative = inhibition, %; in the data active = max response below about -50%; inconclusive = no clear call, values can overlap the other calls
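Cells expressing the human receptor were seeded at 1500 cells/well, incubated overnight at 37 degrees C in 5% CO2, then exposed to library compounds with dopamine controls for 90 minutes at 37 degrees C before luminescent detection.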
RGS4 inhibitor = inhibitors of human regulator of G protein signaling 4; actives 0.039% (n = 390,000); Potency, µM (titrated, usually from 114 µM), hits mostly inhibitors; Transcreener GDP fluorescence polarization, RGS4-accelerated GTP hydrolysis; also: nearly all actives have a fitted effect of over 75% in size
Target sequence (P49798 whole entry, looked up): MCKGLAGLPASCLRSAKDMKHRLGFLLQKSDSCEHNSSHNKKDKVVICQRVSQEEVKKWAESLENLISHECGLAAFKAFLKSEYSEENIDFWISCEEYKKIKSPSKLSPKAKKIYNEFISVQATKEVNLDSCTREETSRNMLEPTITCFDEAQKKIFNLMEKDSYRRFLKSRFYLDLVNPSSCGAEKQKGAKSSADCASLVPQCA
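MLSMR compounds (23 nl, pin-transferred) preincubated 10 min at room temperature with a 500nM (2x) first reagent, then RGS4 at 900nM (2x) plus Transcreener GDP mix added; fluorescence polarization (620/688 nm) read before and after 90 min at 30 °C.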
BRCA1 expr up = BRCA1 expression activation; Potency, µM (doses to about 46.1 µM), usual class: activators; MCF7-BRCA1-FFLuc reporter, luminescence, 48 h; response scale: scaled: vehicle 0%, 10 µM genistein 100%; actives 1.1% (n = 380,000); AID 624202; also: nearly all actives have a fitted effect of over 80% in size
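Compounds are tested at multiple concentrations on MCF7 BRCA1-luciferase reporter cells seeded at 2000 per well; after 48 h, a single luminescence end-point is taken and curves fitted to the normalized data.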
PTHR1 ag = PTHR1 (human) receptor agonism; Q03431; HEK293 GP2 PTHR1 cells, GloSensor cAMP luminescence, 1 h; Potency, µM (titrated, usually from 115 µM), actives largely listed as activators; actives 0.075% (n = 410,000); AID 743266; also: nearly all actives have a fitted effect of over 55% in size
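HEK-293-derived GP2 cells expressing PTHR1 and a GloSensor cAMP reporter, 3,000/well, plated overnight, given luciferin plus IBMX (each 0.5 mM as added) for 1 h at 37 °C, then compound for 1 h at 37 °C. Luminescence was read after 15 min at room temperature.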
Large screens that a line does not name were inactive. Most compounds without a hit are left out; they make up all but 3.7% or so of the library. Unless noted, calls follow the shape of the dose curve; as a rule, active = well fitted curve in the direction sought with a large enough effect; inconclusive = small, poorly fitted or top-dose-only effect, or another doubt; inactive = no such curve, though single readings can be large; an effect the other way counts as inactive or inconclusive.

Cc1cc(N2CCC(C(=O)N(CC(C)C)CC(C)C)CC2)n2nc(C)c(-c3ccc(Cl)cc3)c2n1	none (no result: B2AR arrestin, D3 antag)
CCOc1ccccc1N1CCN(C(=O)c2cc[n+]([O-])cc2)CC1	D3 antag -63
CC(C)(C)OC(=O)N1CCC(c2c(C(=O)N3CCOCC3)cnn2-c2cccc(F)c2)CC1	DRD3 agonist 74 (no result: B2AR arrestin, D3 antag, BRCA1 expr up)
Cc1cc(C(=O)O/N=C(\N)c2ccc(C(C)(C)C)cc2)no1	BRCA1 expr up 2.5µM
CC(=O)COc1ccc(-c2csnn2)cc1	none
CC(C)c1nc2ccc(C(=O)NCc3ccccc3Br)cc2o1	none (no result: B2AR arrestin, D3 antag, BRCA1 expr up)
Brc1cccc(OCCN2CCc3ccccc3C2)c1	D3 antag -73
CN(C)CCCn1c(NC(=O)C2CCCCC2)nc2ccccc21	D3 antag -52
FC(F)(F)c1ccccc1/C=N/N1CCN(Cc2ccccc2)CC1	D3 antag -66
C=CCn1c(C)nc2c(sc3nc4c(cc32)COC(C)(C)C4)c1=O	BRCA1 expr up 6.3µM
CN(c1ccccc1)c1nc2ccsc2c(=O)s1	BRCA1 expr up 10µM
O=C1c2ccccc2C(=O)c2c1oc(C(F)(F)F)c2C(=O)c1ccccc1	D3 antag -70
CC(=O)c1cccc(OCC(O)CNCCc2ccc(Cl)cc2)c1 (stereo not drawn)	none
C#CCOCCOCCOCCNc1nc(N2CCN(C(=O)CCCCCCCCCCNC(=O)[C@H]([C@@H](C)CC)n3cc(CCCCCN)nn3)CC2)nc(N2CCN(C(=O)CCCCCCCCCCNC(=O)[C@H](CCCCN)n3cc(CCCC(=O)O)nn3)CC2)n1	DRD3 agonist 42
Cc1ccccc1C(=O)Nc1nnc(SCc2cc(=O)c3c(C)ccc(C)c3[nH]2)s1	none (no result: B2AR arrestin, D3 antag, BRCA1 expr up)
Cc1cccc(OCCCC(=O)NNC(=O)c2ccccn2)c1	none
CCC(C)(C)NC(=O)C(c1ccccc1F)N(C(=O)c1ccn[nH]1)c1ccccc1 (stereo not drawn)	none
Cc1occc1-c1nnc(SCC(=O)c2ccc(Cl)cc2)n1C	D3 antag -55.6, RGS4 inhibitor inconclusive
CCn1cnc2cc(NCc3ccc(Br)cc3)ccc21	BRCA1 expr up 4.5µM
CC(C)(C)c1ccc(C(=O)CC(Sc2ccc(Cl)cc2)C(=O)O)cc1 (stereo not drawn)	D3 antag -64, RGS4 inhibitor inconclusive
Cc1cccc(C(=O)NCCN2CCN(c3ccccc3)CC2)c1	D3 antag inconclusive
Cc1ccc(-c2cc(C(=O)NCc3ccco3)no2)cc1	BRCA1 expr up 4µM
Cc1ccc(Cl)cc1NC(=O)C1CCCN1S(=O)(=O)c1ccc(-c2ccc(=O)[nH]n2)s1 (stereo not drawn)	none
COC(=O)c1cc(-c2ccc(OC)cc2)n[nH]1	BRCA1 expr up inconclusive
CC(C)(C)Nc1nc(Cl)nc(NC(C)(C)C)n1	none
COCCOC(=O)C1=C(C)NC(=O)NC1c1cn(-c2ccccc2)nc1-c1cccs1 (stereo not drawn)	none
CSc1ccccc1NC(=O)CN(C)CC(=O)NCC(=O)Nc1ccc(F)cc1	D3 antag -50
COc1ccc2occ(C(C)=O)c2c1	none
Fc1ccc(CN2CCC(Cc3ccccc3)CC2)cc1F	D3 antag inconclusive
COc1cc2nc(CCNCc3ccccc3)nc(NC3CCN(C)CC3)c2cc1OC	none (no result: B2AR arrestin, DRD3 agonist, D3 antag, RGS4 inhibitor, PTHR1 ag)
Cc1sc2ncn(/N=C/c3cn(-c4ccccc4)nc3-c3ccccc3)c(=O)c2c1C	none (no result: B2AR arrestin, DRD3 agonist, D3 antag, PTHR1 ag)
O=C(NCC(c1ccc(F)cc1)N1CCOCC1)c1cccc(Br)c1 (stereo not drawn)	DRD3 agonist 40, PTHR1 ag inconclusive
COc1ccc(C(CNC(=O)c2cccc(S(=O)(=O)NCc3ccccc3)c2)N(C)C)cc1 (stereo not drawn)	D3 antag -71
O=C(Nc1ccc2c(c1)OCCO2)c1c(F)cccc1F	BRCA1 expr up 2.5µM
Cc1ccc(C(=O)NCCc2ccccc2)cc1S(=O)(=O)N1CCOCC1	BRCA1 expr up 11µM
CCOc1c(CNCCCSc2nc(C)cc(C)n2)cccc1OC	none
COc1cc(C)c(S(=O)(=O)N2CCOCC2)cc1C	D3 antag -85
CCOC(=O)c1cnc2cc(C(F)(F)F)ccc2c1N1CCN(c2ccc(F)cc2)CC1	none (no result: B2AR arrestin, D3 antag, BRCA1 expr up)
CC(C)Cn1cc(-c2cccc3nccn23)cn1	none (no result: B2AR arrestin, RGS4 inhibitor)
CCc1ccc(CNC(=O)CN2C(=O)CSc3ccc(S(=O)(=O)N4CCOCC4)cc32)cc1	none (no result: B2AR arrestin, D3 antag, BRCA1 expr up)
Cc1cc(Br)ccc1NC(=O)CCS(=O)(=O)c1cccc2nsnc12	none (no result: B2AR arrestin, D3 antag)
O=C(NCC(=O)N(c1ccccc1)C(C(=O)NC1CCCCC1)c1cccnc1)c1ccco1 (stereo not drawn)	none
CC(C)Sc1nc(N)c2c3c(sc2n1)CN(C)CC3	D3 antag -58
O/N=C/c1cc2ccccc2n1Cc1ccccc1F	D3 antag -53
CN(C)CCNc1ccc(CO)c2oc3ccc(O)cc3c(=O)c12	none (no result: B2AR arrestin)
CC[C@]1(O)C[C@@H]2CN(CCc3c([nH]c4ccccc34)[C@@](C(=O)OC)(c3cc4c(cc3OC)N(C)C3[C@]45CCN4CC=C[C@](CC)(C45)[C@@H](OC(C)=O)[C@]3(O)C(=O)OC)C2)C1 (stereo partly drawn)	none (no result: B2AR arrestin, DRD3 agonist, D3 antag, BRCA1 expr up, PTHR1 ag)
Cn1cnc(CCNC(=O)C[C@H]2CC[C@@H]3[C@H](COC[C@H](O)CN3C(=O)C3CCCC3)O2)c1	none (no result: B2AR arrestin, RGS4 inhibitor, BRCA1 expr up)
Cc1ccc(NC(=O)CN2CCc3ccccc3C2)cc1F	D3 antag -85
CN1CCCCC1CCN1c2ccccc2Sc2ccc(S(C)=O)cc21 (stereo not drawn)	D3 antag -75
COc1ccccc1NS(=O)(=O)c1cc(C(=O)NCC(c2ccco2)N(C)C)ccc1C (stereo not drawn)	D3 antag inconclusive
CC1(C(=O)NCCC(F)(F)F)Cc2c(-c3cccc(C(F)(F)F)c3)ccnc2O1 (stereo not drawn)	none (no result: B2AR arrestin, RGS4 inhibitor)
O=C1NC(=O)C(=CC=Cc2ccccc2)S1	BRCA1 expr up 10µM (no result: B2AR arrestin, RGS4 inhibitor)
COc1cc(OC)cc(N2C(=O)CC(N3CCC(C(=O)N4CCCCC4)CC3)C2=O)c1 (stereo not drawn)	none
CC1=C(C(=O)N2CCOCC2)CC(CC(=O)NC(c2ccccc2)c2ccccc2)C(=O)N1CCCN1CCCC1=O (stereo not drawn)	none (no result: B2AR arrestin, RGS4 inhibitor)
